Assay results as given in PubChem BioAssay (NCI).
About 83,000 compounds went through this panel and 20% of them were active in at least one assay; those are over-represented in the sample as a whole.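 Single-dose data. Exposure time 48 hours. Values below 10 considered active.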 Calls of active or inactive are those of the source.

Key:
Test in all cases: NCI-60 one-dose screen, 48 h (100 = growth as untreated, 0 = no growth, -100 = all killed)
Settings in all cases: 10 µM unless noted
NCI-H23 lung = tested on: NCI-H23 lung
NCI-H226 lung = tested on: NCI-H226 lung
NCI-H322M lung = tested on: NCI-H322M lung
HOP-62 NSCLC = tested on: HOP-62 NSCLC
NCI-H460 lung = tested on: NCI-H460 lung
HOP-92 NSCLC = tested on: HOP-92 NSCLC
NCI-H522 lung = tested on: NCI-H522 lung
A549/ATCC NSCLC = tested on: A549/ATCC NSCLC
786-0 renal = tested on: 786-0 renal
COLO 205 colon = tested on: COLO 205 colon
DU-145 prostate = tested on: DU-145 prostate
K-562 leukemia = tested on: K-562 leukemia
MALME-3M melanoma = tested on: MALME-3M melanoma
MDA-MB-231 breast = tested on: MDA-MB-231 breast
RXF 393 renal = tested on: RXF 393 renal
SF-268 CNS = tested on: SF-268 CNS
SF-295 CNS = tested on: SF-295 CNS
SF-539 CNS = tested on: SF-539 CNS
UACC-257 melanoma = tested on: UACC-257 melanoma
M14 melanoma = tested on: M14 melanoma

Measured: growth

Cc1cc(C)c(-c2cc(O)c(-c3c(C)cc(C)cc3C)cc2O)c(C)c1
active: NCI-H522 lung -12.7% | COLO 205 colon -12.8% | K-562 leukemia 8.34% | SF-539 CNS -25.8%
inactive: NCI-H23 lung 34.9% | NCI-H226 lung 64.4% | NCI-H322M lung 68.6% | HOP-62 NSCLC 47.2% | NCI-H460 lung 16.9% | HOP-92 NSCLC 94.3% | A549/ATCC NSCLC 47.6% | 786-0 renal 30.4% | DU-145 prostate 20.3% | MALME-3M melanoma 54.9% | MDA-MB-231 breast 51.5% | RXF 393 renal 18% | SF-268 CNS 55.3% | SF-295 CNS 30.2% | UACC-257 melanoma 73.8% | M14 melanoma 20.7%

CCN=Cc1c(O)c(O)c(C(C)C)c2cc(C)c(-c3c(C)cc4c(C(C)C)c(O)c(O)c(C=NCC)c4c3O)c(O)c12
active: COLO 205 colon 7.89%
inactive: NCI-H23 lung 24.9% | NCI-H226 lung 80.4% | NCI-H322M lung 48.3% | HOP-62 NSCLC 51.3% | NCI-H460 lung 26% | HOP-92 NSCLC 16.3% | NCI-H522 lung 43.3% | A549/ATCC NSCLC 27.2% | 786-0 renal 72.5% | DU-145 prostate 53% | K-562 leukemia 16.4% | MALME-3M melanoma 75.1% | MDA-MB-231 breast 50.5% | RXF 393 renal 68.2% | SF-268 CNS 44.7% | SF-295 CNS 29.5% | SF-539 CNS 55.2% | UACC-257 melanoma 85.2% | M14 melanoma 61.6%

CC(C)c1ccc(C(=O)Nc2nc3ccc(O)cc3s2)cc1
active: NCI-H460 lung 3.97% | 786-0 renal 0.538% | K-562 leukemia -1.97% | SF-295 CNS -36.4% | SF-539 CNS -21.9% | M14 melanoma 3.05%
inactive: NCI-H23 lung 51.4% | NCI-H226 lung 66.6% | NCI-H322M lung 62.2% | HOP-62 NSCLC 93.1% | HOP-92 NSCLC 50% | NCI-H522 lung 39.6% | A549/ATCC NSCLC 33.5% | COLO 205 colon 33% | DU-145 prostate 42.1% | MALME-3M melanoma 26.3% | MDA-MB-231 breast 73% | RXF 393 renal 67.3% | SF-268 CNS 51.5% | UACC-257 melanoma 25.9%

COc1cc2c(c(OC)c1)C1c3cc(OC)ccc3NC(=O)N1CC2 (stereo not given)
inactive: NCI-H23 lung 92.9% | NCI-H226 lung 99.3% | NCI-H322M lung 102% | HOP-62 NSCLC 67.6% | NCI-H460 lung 79.2% | HOP-92 NSCLC 80.6% | NCI-H522 lung 38.3% | A549/ATCC NSCLC 67.2% | 786-0 renal 95.6% | COLO 205 colon 80.5% | DU-145 prostate 102% | K-562 leukemia 30.8% | MALME-3M melanoma 75.5% | MDA-MB-231 breast 66.5% | RXF 393 renal 98.2% | SF-268 CNS 80.4% | SF-295 CNS 74% | SF-539 CNS 85.1% | UACC-257 melanoma 90.8% | M14 melanoma 59.4%

O=C1CC(c2ccc3c(c2)OCO3)Nc2ccccc21 (stereo not given)
inactive: NCI-H23 lung 40.2% | NCI-H226 lung 65.3% | NCI-H322M lung 51.3% | HOP-62 NSCLC 24.2% | NCI-H460 lung 10.5% | HOP-92 NSCLC 20.5% | NCI-H522 lung 19.8% | A549/ATCC NSCLC 21.8% | 786-0 renal 42.2% | K-562 leukemia 12.4% | MALME-3M melanoma 46% | MDA-MB-231 breast 38.9% | SF-268 CNS 43.1% | UACC-257 melanoma 42.3%
active: COLO 205 colon -16.4% | DU-145 prostate 7.64% | RXF 393 renal -22% | SF-295 CNS 4.53% | SF-539 CNS 0.134% | M14 melanoma -15.8%

COc1ccc2nc3cc(Cl)ccc3c(Nc3ccc(O)c(CN4CCCC4)c3)c2c1
active: NCI-H322M lung 7.91% | NCI-H460 lung -27.4% | NCI-H522 lung -40.7% | 786-0 renal -21.8% | COLO 205 colon -19.8% | DU-145 prostate -9.64% | K-562 leukemia -6.52% | MALME-3M melanoma -86.6% | RXF 393 renal -84% | SF-295 CNS 8.91% | SF-539 CNS -87.4% | UACC-257 melanoma -81.1% | M14 melanoma -83.2%
inactive: NCI-H23 lung 47.3% | NCI-H226 lung 97.5% | HOP-62 NSCLC 26.9% | HOP-92 NSCLC 31.9% | A549/ATCC NSCLC 27.7% | MDA-MB-231 breast 11.7% | SF-268 CNS 38.5%

C#CC(OC(=O)N(C)C)(c1ccccc1)c1ccc(F)cc1 (stereo not given)
inactive: NCI-H23 lung 98.7% | NCI-H226 lung 89.7% | NCI-H322M lung 128% | HOP-62 NSCLC 116% | NCI-H460 lung 96.7% | HOP-92 NSCLC 92.9% | NCI-H522 lung 83.2% | A549/ATCC NSCLC 75% | 786-0 renal 120% | COLO 205 colon 158% | DU-145 prostate 105% | K-562 leukemia 120% | MALME-3M melanoma 142% | MDA-MB-231 breast 101% | RXF 393 renal 87.7% | SF-268 CNS 91.1% | SF-295 CNS 115% | SF-539 CNS 107% | UACC-257 melanoma 87.8% | M14 melanoma 129%

O=C(Nc1cccc(C2=NCCN2)c1)c1cccc(C(=O)Nc2cccc(C3=NCCN3)c2)c1
inactive: NCI-H23 lung 95.4% | NCI-H226 lung 90.5% | NCI-H322M lung 92.4% | HOP-62 NSCLC 97.1% | NCI-H460 lung 102% | HOP-92 NSCLC 101% | NCI-H522 lung 94.1% | A549/ATCC NSCLC 102% | 786-0 renal 103% | COLO 205 colon 99.8% | DU-145 prostate 107% | K-562 leukemia 96.6% | MALME-3M melanoma 97.1% | MDA-MB-231 breast 101% | RXF 393 renal 102% | SF-268 CNS 96.4% | SF-295 CNS 99% | SF-539 CNS 95.7% | UACC-257 melanoma 95.8% | M14 melanoma 99%

CCCCNC(=O)NS(=O)(=O)Cc1ccccc1
inactive: NCI-H23 lung 114% | NCI-H226 lung 107% | NCI-H322M lung 118% | HOP-62 NSCLC 107% | NCI-H460 lung 111% | HOP-92 NSCLC 94.4% | NCI-H522 lung 102% | A549/ATCC NSCLC 101% | 786-0 renal 99% | COLO 205 colon 118% | DU-145 prostate 111% | K-562 leukemia 99.7% | MALME-3M melanoma 117% | MDA-MB-231 breast 127% | RXF 393 renal 124% | SF-268 CNS 107% | SF-295 CNS 116% | SF-539 CNS 101% | UACC-257 melanoma 104% | M14 melanoma 106%

CCCC(NC(=O)OCc1ccccc1)C(=O)O (stereo not given)
active: NCI-H23 lung -1.29%
inactive: NCI-H226 lung 89.5% | NCI-H322M lung 121% | HOP-62 NSCLC 111% | NCI-H460 lung 97.9% | HOP-92 NSCLC 82.2% | NCI-H522 lung 16.2% | A549/ATCC NSCLC 79.5% | 786-0 renal 108% | COLO 205 colon 137% | DU-145 prostate 107% | K-562 leukemia 107% | MALME-3M melanoma 88.8% | MDA-MB-231 breast 75.9% | RXF 393 renal 90.5% | SF-268 CNS 104% | SF-295 CNS 92.3% | SF-539 CNS 95.9% | UACC-257 melanoma 36.1% | M14 melanoma 93.1%

Cn1cc(-c2nnc(-c3ccccc3)s2)c2cc(Br)cnc21
inactive: NCI-H23 lung 85% | NCI-H226 lung 64% | NCI-H322M lung 88.2% | HOP-62 NSCLC 74.3% | NCI-H460 lung 95.4% | HOP-92 NSCLC 42.3% | NCI-H522 lung 89.5% | A549/ATCC NSCLC 83.1% | 786-0 renal 99.6% | COLO 205 colon 104% | DU-145 prostate 92.6% | K-562 leukemia 70.7% | MALME-3M melanoma 69.9% | MDA-MB-231 breast 39.3% | RXF 393 renal 102% | SF-268 CNS 91.7% | SF-295 CNS 95.5% | SF-539 CNS 78.9% | UACC-257 melanoma 100% | M14 melanoma 101%

CCCCCCCCCCCCCC[n+]1cccc(C(N)=O)c1
inactive: NCI-H23 lung 13.9% | NCI-H226 lung 13.8% | NCI-H322M lung 16.8% | HOP-62 NSCLC 17.1% | NCI-H460 lung 14.8% | A549/ATCC NSCLC 69.5% | DU-145 prostate 27.8% | UACC-257 melanoma 24.3%
active: HOP-92 NSCLC -26.8% | NCI-H522 lung -35.3% | 786-0 renal -40% | COLO 205 colon -66.8% | K-562 leukemia 9.03% | MALME-3M melanoma -33.9% | MDA-MB-231 breast -22.9% | RXF 393 renal -41.4% | SF-268 CNS -24.2% | SF-295 CNS -30.9% | SF-539 CNS -5.92% | M14 melanoma -38.8%

CC(=O)OC[C@]12CC[C@@H]([C@@H](C)C(N)=O)[C@@H]1[C@H]1CC[C@@H]3[C@@]4(C)CC[C@H](OC(C)=O)C(C)(C)[C@@H]4CC[C@@]3(C)[C@]1(C)CC2
active: NCI-H23 lung -40.3% [100 µM] | NCI-H226 lung -58.5% [100 µM] | NCI-H322M lung -78.2% [100 µM] | HOP-62 NSCLC -73% [100 µM] | NCI-H460 lung -61.8% [100 µM] | HOP-92 NSCLC -83.1% [100 µM] | NCI-H522 lung -61.1% [100 µM] | A549/ATCC NSCLC 9.89% [100 µM] | 786-0 renal -74% [100 µM] | COLO 205 colon -53% [100 µM] | DU-145 prostate -69.9% [100 µM] | K-562 leukemia 3.1% [100 µM] | MALME-3M melanoma -89% [100 µM] | MDA-MB-231 breast -88.6% [100 µM] | RXF 393 renal -64.9% [100 µM] | SF-268 CNS -61% [100 µM] | SF-295 CNS -50.8% [100 µM] | SF-539 CNS -83.9% [100 µM] | UACC-257 melanoma -46.2% [100 µM] | M14 melanoma -44.3% [100 µM]

CCOc1ccc(S(=O)(=O)Nc2ccc3c(c2)N(S(=O)(=O)CC)CCC3)cc1
inactive: NCI-H23 lung 87.5% | NCI-H226 lung 87% | NCI-H322M lung 86.8% | HOP-62 NSCLC 69.9% | NCI-H460 lung 52.6% | HOP-92 NSCLC 86.1% | NCI-H522 lung 68.4% | A549/ATCC NSCLC 84.3% | 786-0 renal 96% | COLO 205 colon 62.6% | DU-145 prostate 89.6% | K-562 leukemia 71.6% | MALME-3M melanoma 100% | MDA-MB-231 breast 88.7% | RXF 393 renal 86.2% | SF-268 CNS 74.1% | SF-295 CNS 59.2% | SF-539 CNS 61.6% | UACC-257 melanoma 85.4% | M14 melanoma 107%
